In all, about 52,000 compounds went through this assay and about 4,300 (8.3%) were called active. For the sample, actives were picked, then their nearest neighbours and some compounds at random. A number with no mark means an inactive call. Cut-off read from the data, not from the text of the source: active = survival mostly below about 52% (no sharp cut-off); inactive = mostly above about 56%.

This assay relates to DeltatarO mutant. Description: S. aureus survival, RN4220 and DeltatarO strains – OD600, teichoic acid synthesis inhibitors, primary screen (AID 463173). The following applies: S. aureus RN4220 wild type/DeltatarO growth, OD600, 18 h, stronger effect = lower value, screened at 18.75 µg/mL (by protocol).
In the case of `O=C(Nc1ccc(Br)cc1)C1CCCN1S(=O)(=O)c1ccc(F)cc1` (stereo unspecified), the survival is 66%.

In the case of `CCCNS(=O)(=O)c1cc(-c2nnc3c4ccccc4c(C)nn23)ccc1OC`, the survival was 100%.

Take `COC(=O)c1ccc(Cl)cc1NC(=O)NCCc1c(C)nn(C)c1C`: the survival is 81%.

With `COc1ccc(NC(=O)C2(c3cccs3)CCOCC2)cc1Cl`, the survival was 91%.

As for `COc1ccc(CCNc2nc(SCc3cccc(Cl)c3)nc3ccccc23)cc1OC`, the survival is 94%.

Turning to `COc1ccc(NC(=O)CN2C(=O)C(c3ccccc3)=NC23CCC(C)CC3)cc1Cl` (stereo unspecified), the survival was 73%.

Regarding `Cc1ccc(-c2cn3c(n2)sc2cc(C(=O)NCc4cccs4)ccc23)c(C)c1`, the survival is 41% (active).

As to `COc1ccccc1N1CCN(c2nc3c(S(=O)(=O)c4ccc(C)c(C)c4)nnn3c3ccc(Cl)cc23)CC1`, the survival was 81%.

As for `CCOc1ccc2oc(=O)cc(CN3CCN(C(=O)c4cccc(F)c4)CC3)c2c1`, the survival is 31% (active).

In the case of `Cc1c(Cl)cccc1-c1ccc(/C=C(\C#N)c2nc3ccccc3[nH]2)o1`, the survival was 13% (active).

Regarding `COc1ccc(S(=O)(=O)N2CCN(c3ccccc3OC)CC2)cc1-c1noc(C)n1`, the survival is 110%.

On to `COc1ccc(N(C(=O)COc2c(C)cccc2C)S(=O)(=O)c2ccc(Cl)cc2)cc1`, for which the survival was 73%.

For `Cc1ccc(-n2nc(-c3ccccc3)c3cnc4cc5c(cc4c32)OCO5)cc1C`, the survival was 127%.

In the case of `CC(=O)c1ccc(NS(=O)(=O)c2ccc3[nH]c4c(c3c2)CCCC4)cc1`, the survival is 83%.

As to `Cc1ccc(C)c(C(=O)CSc2nc(-c3ccccc3)nc3c2CCCC3)c1`, the survival was 2% (active).

Consider `CSc1ncc(C(=O)N2CCN(c3cc(C)ccc3C)CC2)c(C)n1`, for which the survival is 72%.

Take `CCn1ccc2cc(S(=O)(=O)N3CCCN(C(=O)Nc4ccc(C)c(F)c4)CC3)ccc21`: the survival was 73%.

`CCc1cccc(C)c1NS(=O)(=O)c1ccc2c(c1)CC(C)N2C(=O)C1CC1` (stereo unspecified): the survival is 88%.

Take `O=C(NCCC1=CCCCC1)C1CCN(C(=O)N2CCOc3ccc(Cl)cc32)CC1`: the survival is 47% (active).

With `COc1ccc(-n2c(=O)c3ccccc3n(CC(=O)NCCc3ccccc3)c2=O)c(OC)c1`, the survival is 74%.

For the compound `CCc1c(C)nc2cc(-c3cc(OC)cc(OC)c3)nn2c1NCCO`, the survival was 95%.

On to `CCOc1ccc(NC(=O)c2sc3ccccc3c2Cl)cc1`, for which the survival was 68%.

With `Fc1ccccc1C(NCCc1ccc(Cl)cc1)c1nnc(-c2ccccc2)o1` (stereo unspecified), the survival was -9% (active).

`CS(=O)(=O)c1ncc(N(Cc2ccco2)Cc2cccs2)c(C(=O)Nc2ccccc2F)n1`: the survival was 41% (active).

For the compound `Cc1ccc(N(CC(C)C)S(=O)(=O)c2nnc(NC(=O)c3ccco3)s2)cc1`, the survival is 44% (active).

As to `CCOC(=O)c1c(NC(=O)c2cc(-c3ccc(Cl)cc3)on2)sc2c1CCCC2`, the survival is 68%.

With `CC(=O)c1ccc(NC(=O)c2noc3c2CSc2ccccc2-3)cc1`, the survival is 54%.

With `O=C(NCc1ccc(F)cc1)c1ccc2c(c1)N(Cc1c(F)cccc1Cl)C(=O)CS2`, the survival was 40% (active).

Turning to `Cc1cc(N2CCCCC2)nc2ccc(NC(=O)/C=C/c3ccccc3Cl)cc12`, the survival was 44% (active).

As to `CSc1ccc(CCNC(=O)Cn2ncc3c(=O)oc4ccc(C)cc4c32)cc1`, the survival was 89%.

On to `Oc1ccc2ccccc2c1/C=N/c1nccs1`, for which the survival is 81%.

Regarding `CCc1cccc(NC(=O)CC2Oc3ccc(C)cc3NC2=O)c1` (stereo unspecified), the survival is 79%.

As to `CCC(C(=O)NCc1ccccc1)n1nc(C)c2sc3ccccc3c2c1=O` (stereo unspecified), the survival is 70%.

Take `Cc1ccc(Nc2c(-c3ccc(N4CCOCC4)cc3)nc3ncccn23)cc1`: the survival was 139%.

For `Cc1ccc(C(=O)NCC(=O)OCc2cc(=O)n3ccsc3n2)cc1`, the survival is 74%.

In the case of `Cc1ccc2c(c1)c(=O)c1ccccc1n2CCCC(=O)Nc1ccc(C)c(F)c1`, the survival was 105%.

As to `Cc1ccccc1CN1c2ccccc2-c2nc(SCC(=O)NCc3ccccc3)ncc2S1(=O)=O`, the survival was 20% (active).

For the compound `O=C(Cn1ncc2c(=O)oc3ccccc3c21)N1CCN(c2ccc(Cl)cc2)CC1`, the survival is 93%.

As for `N#CC(C#N)=C(N)/C(C#N)=C/c1cccs1`, the survival was 81%.

Turning to `CCc1ccc(-n2nc3cc(C)c(NC(=O)c4cc(Cl)ccc4OC)cc3n2)cc1`, the survival was 86%.

With `Cc1cccc(NC(=O)C2CCCN(c3nc4ccccc4s3)C2)c1C` (stereo unspecified), the survival is 83%.

For `COc1ccc(OCC(O)Cn2c(C(C)C)nc3ccccc32)cc1` (stereo unspecified), the survival is 88%.

In the case of `CCC(=O)Nc1ccccc1-c1nc2ccccc2n(C(C)C(=O)Nc2ccc(OC)cc2)c1=O` (stereo unspecified), the survival is 55%.

Turning to `O=C(CSc1nc2ccccc2n1Cc1ccccc1)Nc1ccccn1`, the survival was 81%.

With `Cc1nc2sc(C(=O)N(C)c3ccccc3)c(NC(=O)c3ccccc3Cl)c2c(C)c1C`, the survival was 57%.

As to `Cc1ccc(NC(=O)c2nc(S(C)(=O)=O)ncc2N(Cc2ccc(C(C)(C)C)cc2)Cc2ccco2)cc1C`, the survival is 52%.

As for `CSc1ncc(Cl)c(C(=O)N(Cc2ccc(C)cc2)C2CCS(=O)(=O)C2)n1` (stereo unspecified), the survival was 88%.

`CC(C)OCCCn1c(=O)c2ccccc2n2c(-c3ccc(F)cc3)nnc12`: the survival was 98%.

In the case of `Cc1ccc(C(=O)c2cn(Cc3ccccc3)c3ccccc3c2=O)cc1`, the survival is 75%.

Consider `Cc1ccc(-c2cc(C(=O)N3CCN(S(=O)(=O)c4ccc(Br)s4)CC3)[nH]n2)c(C)c1`, for which the survival was 70%.

For the compound `CCCCOC(=O)c1c(C)oc2ccc(NS(=O)(=O)c3ccc(F)cc3C)cc12`, the survival was 10% (active).

Take `Cc1cc(C)cc(NC(=O)N2CCC(NC(=O)C3CCCCC3)CC2)c1`: the survival was 92%.

As for `Cc1ccc(C)c(C(=O)N2CCC(c3nc4c(nnn4Cc4ccccc4)c(=O)[nH]3)CC2)c1`, the survival is 39% (active).

For `CS(=O)(=O)N(CC(=O)Nc1cccnc1)c1ccc(Cl)cc1`, the survival was 91%.

On to `Cc1ccc(C)c(CSc2nc(-c3ccccc3F)nc3c2Cc2c(CO)cnc(C)c2O3)c1`, for which the survival was 108%.

In the case of `COc1ccc(CNC(=O)CCc2c(C)nn(-c3ccc(N4CCOCC4)nn3)c2C)c(OC)c1`, the survival is 85%.

`CCOc1ccccc1NC(=O)c1cc(S(=O)(=O)NC2CCCC2)ccc1F`: the survival was 81%.

Take `Cc1cc(C)cc(Oc2c(C(F)(F)F)oc3cc(OCC(=O)NC4CCCCC4)ccc3c2=O)c1`: the survival is 110%.

As for `CCOC(=O)c1oc2c(c1C)-c1nn(Cc3ccc(Cl)cc3)cc1CC2`, the survival is 16% (active).

Consider `CC(C)CCSc1nnc2n(-c3ccccc3)c(=O)c3c4c(sc3n12)CC(C)CC4` (stereo unspecified), for which the survival is 70%.

As to `COC(=O)CN1C(=O)CSc2ccc(S(=O)(=O)Nc3cccc(Br)c3)cc21`, the survival is 37% (active).

As for `Cc1ccc(-c2cc(C(F)F)n3ncc(C(=O)Nc4cn(C)nc4C)c3n2)cc1`, the survival was 89%.

Consider `O=C(Nc1ccc2nc(SCCOc3ccccc3Cl)sc2c1)c1ccc2c(c1)OCO2`, for which the survival was 68%.

On to `CC(=O)c1cccc(Nc2cc(C)nc3nc(Cc4ccccc4)nn23)c1`, for which the survival is 62%.

For `CCOc1ccc(-n2c(SCC(=O)Nc3ccccc3OC)nc3c(oc4ccccc43)c2=O)cc1`, the survival was 69%.

As for `Cc1ccc(-c2nc(-c3cccs3)c(-c3cccs3)[nH]2)cc1`, the survival was 62%.

Turning to `COc1ccc(C2(NC(=O)c3ccc(Cn4cc(Cl)cn4)o3)CCCCC2)cc1`, the survival was 102%.

For the compound `CCOC(=O)c1sc(NC(=O)C(C)Sc2nc(-c3ccccc3)cc(C(F)(F)F)n2)c(C(=O)OC)c1C` (stereo unspecified), the survival was 159%.

Take `CCn1c(=O)c(C(=O)Nc2ccc(C(C)=O)cc2)nc2ccccc21`: the survival was 81%.

For `CCOC(=O)COc1ccc(C2C(C(=O)OC)=C(C)NC3=C2C(=O)c2ccccc23)cc1Cl` (stereo unspecified), the survival was 119%.

`CC(C)c1ccc(C2Sc3ccccc3NC3=C2C(=O)c2ccccc23)cc1` (stereo unspecified): the survival was 85%.

For `Cc1ccc2nc(NC(=O)CSc3nccn3Cc3ccccc3)sc2c1`, the survival is 37% (active).

For `CCC(Sc1nncn2c1cc1occc12)C(=O)Nc1ccc(C)c(Cl)c1` (stereo unspecified), the survival was 36% (active).

Consider `Cc1ccc(-c2c3c(=O)n(C)c(=O)n(C)c3c3c(C(F)(F)F)nc4ccccc4n23)cc1`, for which the survival is 77%.

Consider `CCc1ccc(CNC(=O)CSc2cc(=O)n(CC)c3ccccc23)cc1`, for which the survival is 87%.

With `COC(=O)CSc1nnc(-c2cccc(O)c2)o1`, the survival was 82%.

In the case of `Cc1ccc2nc(-c3ccc(Cl)cc3)cc(C(=O)OCC(=O)c3ccccc3)c2c1`, the survival is 58%.

Regarding `CC(C(=O)Nc1cc(C(F)(F)F)ccc1Cl)n1nnc2sc3c(c2c1=O)CCCC3` (stereo unspecified), the survival is 53% (active).

As for `COc1ccc(CC(=O)NCCc2sc(-c3cccc(F)c3)nc2C)cc1`, the survival is 68%.

`CCn1cc2nc(SCC(=O)Nc3ccc(C)cc3)n(Cc3ccc(C)cc3)c(=O)c2n1`: the survival was 69%.

As to `CC(NC(=O)CN1C(=O)COc2ccc(S(=O)(=O)N3CCCCCC3)cc21)c1ccccc1` (stereo unspecified), the survival was 68%.

For `CCC(O)c1nc2ccccc2n1CCOc1cc(C)cc(C)c1` (stereo unspecified), the survival is 100%.

`Cn1c(/C(C#N)=C/c2ccccc2Br)nc2ccccc21`: the survival is 79%.

As to `CCOc1ccc(NC(=O)C(=O)NCCc2csc(-c3ccc(C(F)(F)F)cc3)n2)cc1`, the survival was 94%.

Turning to `COC(=O)c1ccccc1NC(=O)c1nc(S(=O)(=O)Cc2ccccc2F)ncc1Cl`, the survival was 110%.

Regarding `CCOc1ccc(NC(=O)CCNS(=O)(=O)c2ccc3c(c2)CCCC(=O)N3)cc1`, the survival is 66%.

As to `COc1cccc(N2CCN(C(=O)C(CCSC)NS(=O)(=O)c3ccc4c(c3)oc(=O)n4C)CC2)c1` (stereo unspecified), the survival was 106%.

Consider `CCc1cccc(-n2c(=O)c3cccnc3n2CC(=O)Nc2ccc(OC)c(Cl)c2)c1`, for which the survival was 104%.

In the case of `O=C(Nc1cccc(Cl)c1N1CCOCC1)c1ccco1`, the survival was 90%.

As for `Cn1c(=O)[nH]c(=O)c2c1nc(NCCO)n2CC(O)COc1ccccc1` (stereo unspecified), the survival was 165%.

For `C(#Cc1ccccc1)CN1CCCCC1`, the survival was 107%.

With `CCc1ccc(C2c3c(n[nH]c3C)C(=O)N2c2ccc(C)cc2)cc1` (stereo unspecified), the survival was 8% (active).

In the case of `COc1ccccc1NC(=O)Cn1nnc(C(=O)NCc2ccc3c(c2)OCO3)c1N`, the survival was 103%.

On to `O=C(CSc1nc(-c2ccco2)cc(C(F)(F)F)n1)N1CCCC1`, for which the survival is 79%.

As for `Cc1ccc(-c2cc(C(F)(F)F)n3nc(-c4ccc(Cl)cc4)cc3n2)cc1`, the survival is 51%.

For the compound `CCOC(=O)c1cc2c(=O)n3ccccc3nc2n(Cc2ccco2)c1=NC(=O)c1ccc(OC)cc1`, the survival is 34% (active).

Values taken from PubChem BioAssay AID463173 (ICCB-Longwood Screening Facility, Harvard Medical School, 2010).
